From PubChem BioAssay AID504861 (Broad Institute, 2011)
The whole screen tested about 1,200 compounds, of which about 290 (24%) were called active. Inconclusive results (about 3%) are left out.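 The calls were made as follows: active = compounds lowering cell viability signal with fitted half-maximal concentration at most ten times their highest tested concentration; inconclusive = flat fit with 30 to 70% signal loss, or poor fit; inactive = the rest.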 A selection follows. Measured potencies and affinities stand elsewhere.

assay: HEK293T cell viability reduction, dose response, cytotoxicity control for LMP1 NF-kB inhibitor project, CellTiter-Glo luminescence, cherry-picks (AID 504861); conditions: CellTiter-Glo ATP luminescence, 48 h; series mostly up to 26 µM

| SMILES | outcome |
| --- | --- |
| CCc1sc(C(=O)Nc2nc(-c3ccccn3)cs2)cc1C | inactive |
| Cc1ccc(C(=O)Nc2nnc(SCC(=O)N3CCCc4ccccc43)s2)cc1 | inactive |
| Cc1cccc(CNc2ncnc3ccc(-c4ccoc4)cc23)c1 | inactive |
| COCCn1c(C)cc(C(=O)CSc2nnc3ccccn23)c1C | inactive |
| Cc1ccc(S(=O)(=O)N2c3ccccc3-c3c(ssc3=S)C2(C)C)cc1 | inactive |
| Nc1ncnc2c1c(-c1ccc(Oc3ccccc3)cc1)cn2C1CCCC1 | inactive |
| O=C(Nc1cc(C(F)(F)F)cc(C(F)(F)F)c1)Nc1cnn(-c2ccc([N+](=O)[O-])cc2)c1C(F)(F)F | inactive |
| CCOc1ccc(NC(=O)c2ccc(N3CC4CC(C3)c3cccc(=O)n3C4)c(NC(=O)c3cccnc3)c2)cc1 (configuration not stated) | inactive |
| Cc1cccc(S(=O)(=O)N2CCCc3ccccc32)c1 | inactive |
| COc1ccc(OC)c(NC(=O)COc2coc(CN3CCc4ccccc43)cc2=O)c1 | inactive |
| Nc1ccc(CCNc2ncnc3c2ncn3[C@@H]2O[C@H](CO)[C@@H](O)[C@H]2O)cc1 | inactive |
| COc1ccc(-c2cc(C(F)(F)F)n3nc(C(=O)N4CCOCC4)nc3n2)cc1 | inactive |
| O=C(Nc1ccc2c(c1)C(=O)OC2)c1ccc(C(F)(F)F)cc1 | inactive |
| O=C(Cn1nc(C(F)(F)F)c2c1CCC2)NC1CCCCC1 | inactive |
| O=[N+]([O-])c1cc(/C=N\O)ccc1Oc1ccc(F)cc1 | inactive |
| COc1cc2cc(C(=O)Nc3ccc4c(c3)OCCO4)[nH]c2cc1OC | inactive |
| O=C(NNC(=S)Nc1ccc(Cl)c(Cl)c1)c1ccccn1 | inactive |
| CC(=O)Nc1ccc(NC(=O)C(c2ccccc2)c2ccccc2)cc1 | inactive |
| COCCCn1cnnc1SCC(=O)Nc1ccc(S(=O)(=O)N2CCCC2)cc1 | inactive |
| CC1CCN(C(=O)/C(=C\c2cccs2)NC(=O)c2ccccc2)CC1 | inactive |
| COc1ccc(C=C2OC(=O)C(C(C)=O)=C2O)cc1 | inactive |
| Cc1cc(C(=O)CN2C(=O)c3ccccc3C2=O)c(C)n1Cc1cccs1 | inactive |
| Cc1cccc(C)c1NC(=O)CN(C)CC(=O)Nc1ccccc1Oc1ccccc1 | inactive |
| COCCn1c(SCC(=O)NCc2ccco2)nnc1-c1c[nH]c2ccccc12 | inactive |
| c1ccc(OCCSc2nnc3sc4ccccc4n23)cc1 | inactive |
| CC(C)Oc1ccc(C2CC(=O)NC2=O)cc1 (configuration not stated) | inactive |

| SMILES | outcome |
| --- | --- |
| COCC(=O)N(C)c1nnc(-c2ccccn2)s1 | inactive |
| CCOC(=O)c1c2c(n(C)c1C)C(=O)C(=O)c1ccc(Br)cc1-2 | inactive |
| CCOC(=O)N1CCC(n2c(=S)[nH]c3ccccc3c2=O)CC1 | inactive |
| N#CC(C#N)c1ccnc2ccccc12 | inactive |
| O=C(O)/C=C/c1ccc(Cn2ccnc2)cc1 | inactive |
| Cc1ccc(C(=O)Nc2cccc(C(F)(F)F)c2)cc1Nc1ncnc2nc[nH]c12 | inactive |
| CCN1CCN(Cc2ccc(NC(=O)c3ccc(C)c(NC(=O)N4CCNC4=O)c3)cc2C(F)(F)F)CC1 | inactive |
| CCN1CCN(Cc2ccc(NC(=O)c3ccc(C)c(NC(=O)c4ccno4)c3)cc2C(F)(F)F)CC1 | inactive |
| CCN1CCN(Cc2ccc(NC(=O)c3ccc(C)c(NC(=O)c4nccn4C)c3)cc2C(F)(F)F)CC1 | inactive |
| Cc1ccc(C(=O)Nc2cccc(C(F)(F)F)c2)cc1NC(=O)c1ccno1 | inactive |
| CCN1CCN(Cc2ccc(NC(=O)c3ccc(C)c(NC(=O)c4cccc5[nH]ccc45)c3)cc2C(F)(F)F)CC1 | inactive |
| COc1cccc(CC(=O)NNC(=O)c2ccc3c(c2)OCO3)c1 | inactive |
| COC(=O)c1c(O)ccc(Oc2ccccc2)c1C(=O)OC | inactive |
| CCC(=O)NC(=S)Nc1ccccc1C(F)(F)F | inactive |
| N#CC1=C(N)N2C(=C(C#N)C1c1cccc(Br)c1)Nc1ccccc12 (configuration not stated) | inactive |
| C[C@@H](C(=O)Nc1ccc2c(c1)OCCO2)n1c(=O)[nH]c2ccccc2c1=O | inactive |
| Cc1nnc(SCC(=O)N2CCC(c3noc4ccc(F)cc34)CC2)s1 | inactive |
| S=C1SCN(Cc2ccco2)CN1Cc1ccco1 | inactive |
| O=C(CN(Cc1cccs1)C(=O)CNS(=O)(=O)c1ccccc1)NCc1ccco1 | inactive |
| COC(=O)c1ccc2nc(-c3cccc(N)c3)cn2c1 | inactive |
| Cc1ccc(S(=O)(=O)N2CCN(C(=O)CSc3nnnn3C)C2)cc1 | inactive |
| O=C(O)C1CC(=O)N(c2ccc(Br)cc2)C1 (configuration not stated) | inactive |
| CCOc1ccc(C(=O)NC(=S)N(Cc2ccccc2)Cc2ccccc2)cc1 | inactive |
| COCCn1c(C)cc(C(=O)COc2ccc(C)nc2[N+](=O)[O-])c1C | inactive |
| C=CCN(c1ccc(C(=O)Nc2ccc3c(c2)n(C)c(=O)n3C)cc1)S(C)(=O)=O | inactive |
| CC(C)N1CCN(c2ccc(OC[C@H]3CO[C@](Cn4cncn4)(c4ccc(Cl)cc4Cl)O3)cc2)CC1 | inactive |
